Results taken from the supplement of paper PMC8975748.
Structures can show the parent of a compound that is named as a salt. ± gives the standard deviation of the averaged measurements.

Legend:
[1] = test system: Saccharomyces cerevisiae BY4741 SeMeCo community; assay: z-score of subpopulation abundance vs DMSO median, subpopulation auxotrophic for M; higher = larger share of this subpopulation than in DMSO controls; settings: 10 µM; 24 h; SM minimal medium; subpopulation (auxotrophy): M
Method in brief: (§1)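 Automated confocal microscopy of paraformaldehyde-fixed cells was used to follow a Saccharomyces cerevisiae BY4741 community carrying four plasmids, each restoring one auxotrophy and encoding a distinct fluorescent protein. The community was pre-grown overnight to OD600 1.0, diluted to 0.3, and added at 70 µl to 384-well plates acoustically predosed with library drugs (10 µM final) for 24 h of growth in minimal SM medium. Single-auxotroph fluorescent strains set thresholds and autofluorescence correction, and each subpopulation's abundance was scored as a z-score against the vehicle-well median.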

[2] = test system: Saccharomyces cerevisiae BY4741 SeMeCo community; assay: z-score of subpopulation abundance vs DMSO median, subpopulation auxotrophic for L; higher = larger share of this subpopulation than in DMSO controls; settings: 10 µM; 24 h; SM minimal medium; subpopulation (auxotrophy): L
Method in brief: as §1

[3] = test system: Saccharomyces cerevisiae BY4741 SeMeCo community; assay: z-score of subpopulation abundance vs DMSO median, subpopulation auxotrophic for U; higher = larger share of this subpopulation than in DMSO controls; settings: 10 µM; 24 h; SM minimal medium; subpopulation (auxotrophy): U
Method in brief: as §1

[4] = test system: Saccharomyces cerevisiae BY4741 SeMeCo community; assay: z-score of subpopulation abundance vs DMSO median, subpopulation auxotrophic for LM; higher = larger share of this subpopulation than in DMSO controls; settings: 10 µM; 24 h; SM minimal medium; subpopulation (auxotrophy): LM
Method in brief: as §1

[5] = test system: Saccharomyces cerevisiae BY4741 SeMeCo community; assay: z-score of subpopulation abundance vs DMSO median, subpopulation auxotrophic for HM; higher = larger share of this subpopulation than in DMSO controls; settings: 10 µM; 24 h; SM minimal medium; subpopulation (auxotrophy): HM
Method in brief: as §1

[6] = test system: Saccharomyces cerevisiae BY4741 SeMeCo community; assay: z-score of subpopulation abundance vs DMSO median, subpopulation auxotrophic for HU; higher = larger share of this subpopulation than in DMSO controls; settings: 10 µM; 24 h; SM minimal medium; subpopulation (auxotrophy): HU
Method in brief: as §1

[7] = test system: Saccharomyces cerevisiae BY4741 SeMeCo community; assay: z-score of subpopulation abundance vs DMSO median, subpopulation auxotrophic for UM; higher = larger share of this subpopulation than in DMSO controls; settings: 10 µM; 24 h; SM minimal medium; subpopulation (auxotrophy): UM
Method in brief: as §1

[8] = test system: Saccharomyces cerevisiae BY4741 SeMeCo community; assay: z-score of subpopulation abundance vs DMSO median, subpopulation auxotrophic for HL; higher = larger share of this subpopulation than in DMSO controls; settings: 10 µM; 24 h; SM minimal medium; subpopulation (auxotrophy): HL
Method in brief: as §1

[9] = test system: Saccharomyces cerevisiae BY4741 SeMeCo community; assay: z-score of subpopulation abundance vs DMSO median, subpopulation auxotrophic for HLU; higher = larger share of this subpopulation than in DMSO controls; settings: 10 µM; 24 h; SM minimal medium; subpopulation (auxotrophy): HLU
Method in brief: as §1

[10] = test system: Saccharomyces cerevisiae BY4741 SeMeCo community; assay: z-score of subpopulation abundance vs DMSO median, subpopulation auxotrophic for HLM; higher = larger share of this subpopulation than in DMSO controls; settings: 10 µM; 24 h; SM minimal medium; subpopulation (auxotrophy): HLM
Method in brief: as §1

[11] = test system: Saccharomyces cerevisiae BY4741 SeMeCo community; assay: z-score of subpopulation abundance vs DMSO median, subpopulation auxotrophic for HUM; higher = larger share of this subpopulation than in DMSO controls; settings: 10 µM; 24 h; SM minimal medium; subpopulation (auxotrophy): HUM
Method in brief: as §1

[12] = test system: Saccharomyces cerevisiae BY4741 SeMeCo community; assay: z-score of subpopulation abundance vs DMSO median, subpopulation auxotrophic for HLUM; higher = larger share of this subpopulation than in DMSO controls; settings: 10 µM; 24 h; SM minimal medium; subpopulation (auxotrophy): HLUM
Method in brief: as §1

[13] = test system: Saccharomyces cerevisiae BY4741 SeMeCo community; assay: mean cell size (pixel area) (pixels); higher = larger cells; settings: 10 µM; 24 h; SM minimal medium
Method in brief: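 For 24 h, 70 µl of yeast culture diluted to OD600 = 0.3 from an overnight preculture at OD600 = 1.0 was kept in SM medium in 384-well plates acoustically predosed with drug, final 10 µM. The strain was Saccharomyces cerevisiae BY4741 forming a fluorescent community of four plasmids, each complementing one auxotrophy and carrying a fluorescent marker. Automated confocal microscopy of paraformaldehyde-fixed cells, analysed in Harmony, provided mean cell pixel area per well, which was averaged over 3 replicates. Same SeMeCo high-content imaging drug screen: Selleck FDA-approved drugs at 10 µM, 24 h in SM medium, 384-well plates, 3 replicates.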

[14] = test system: Saccharomyces cerevisiae BY4741 SeMeCo community; assay: z-score of prototroph abundance vs DMSO median; higher = larger share of this subpopulation than in DMSO controls; settings: 10 µM; 24 h; SM minimal medium; subpopulation (auxotrophy): Prototroph
Method in brief: as §1

[15] = test system: Saccharomyces cerevisiae BY4741 SeMeCo community; assay: z-score of subpopulation abundance vs DMSO median, subpopulation auxotrophic for LUM; higher = larger share of this subpopulation than in DMSO controls; settings: 10 µM; 24 h; SM minimal medium; subpopulation (auxotrophy): LUM
Method in brief: as §1

[16] = test system: Saccharomyces cerevisiae BY4741 SeMeCo community; assay: z-score of subpopulation abundance vs DMSO median, subpopulation auxotrophic for H; higher = larger share of this subpopulation than in DMSO controls; settings: 10 µM; 24 h; SM minimal medium; subpopulation (auxotrophy): H
Method in brief: as §1

| SMILES | z-score of subpopulation abundance [1] | z-score of subpopulation abundance [2] | z-score of subpopulation abundance [3] | z-score of subpopulation abundance [4] | z-score of subpopulation abundance [5] | z-score of subpopulation abundance [6] | z-score of subpopulation abundance [7] | z-score of subpopulation abundance [8] | z-score of subpopulation abundance [9] | z-score of subpopulation abundance [10] | z-score of subpopulation abundance [11] | z-score of subpopulation abundance [12] | mean cell size [13] | z-score of prototroph abundance [14] | z-score of subpopulation abundance [15] | z-score of subpopulation abundance [16] |
| --- | --- | --- | --- | --- | --- | --- | --- | --- | --- | --- | --- | --- | --- | --- | --- | --- |
| O=C1[C@@H]2[C@H]3CC[C@H](C3)[C@@H]2C(=O)N1C[C@@H]1CCCC[C@H]1CN1CCN(c2nsc3ccccc23)CC1 [lurasidone] | -0.62 | 0.42 | -1.4 | 0.39 | -0.31 | -0.35 | -1.38 | 0.22 | -0.09 | -0.11 | -0.45 | -0.82 | – | – | – | – |
| CN1CCN(C2=Nc3ccccc3Oc3ccc(Cl)cc32)CC1 [Loxapine Succinate] | -0.12 | 1.71 | 0.78 | 0.87 | 0.14 | – | 0.97 | 1.02 | 0.59 | 0.21 | -0.1 | 0.78 | 12.4 ± 0.17 | -0.71 | 1.15 | – |
| Cn1c(=O)c2[nH]cnc2n(C)c1=O [Aminophylline] | 0.43 | 0.83 | 0.26 | 0.92 | 0.42 | -0.5 | 0.33 | 0.54 | -0.5 | -0.27 | 0.11 | -0.29 | 12.5 ± 0.19 | – | 0.29 | -0.41 |
| O=C(NCCN1CCOCC1)c1ccc(Cl)cc1 | 0.03 | 1.75 | -0.52 | 1.06 | -0.79 | – | – | – | 0.17 | -0.28 | -1.26 | 0.73 | 12.4 ± 0.22 | 0.89 | 0.42 | – |
| CCCN1CCCC[C@H]1C(=O)Nc1c(C)cccc1C [Ropivacaine HCl] | 0.95 | 0.47 | 0.42 | 0.37 | -0.41 | -0.21 | 0.78 | -0.74 | -0.22 | 0.38 | – | 0.18 | 12.6 ± 0.13 | – | -0.08 | -0.94 |
| Cc1cccc(C)c1OCC(C)N (stereo not given) [Mexiletine HCl] | -0.98 | -0.39 | 0.62 | -0.69 | -0.64 | 0.61 | -0.36 | -0.55 | -0.19 | -1.23 | -0.49 | -0.35 | – | 0.5 | – | -0.52 |
| CCn1cc(C(=O)O)c(=O)c2cc(F)c(N3CCN(C)CC3)cc21 [Pefloxacin Mesylate Dihydrate] | 1.25 | -0.36 | – | -0.32 | 0.71 | – | – | 0.3 | 0.03 | 0.88 | -0.06 | -0.42 | 12.7 ± 0.14 | -0.64 | -0.46 | 0.39 |
| Clc1ccc2c(N3CCN(CCCN4CCN(c5ccnc6cc(Cl)ccc56)CC4)CC3)ccnc2c1 [Piperaquine phosphate] | 1.85 | 0.02 | 0.1 | 0.85 | 1.16 | -0.29 | 0.36 | -0.1 | 0.33 | 0.63 | -0.06 | 0.31 | 12.2 ± 0.16 | – | -0.03 | 0.23 |
| Nc1c(CC(=O)O)cccc1C(=O)c1ccc(Br)cc1 [Bromfenac Sodium] | 0.38 | -0.45 | 0.73 | – | -0.15 | 0.19 | 0.59 | -0.68 | -0.92 | -0.09 | 0.05 | 0.3 | 12.5 ± 0.043 | -0.27 | 0.39 | -0.02 |
| Nc1nc(N)nc(-c2cc(Cl)ccc2Cl)n1 [Irsogladine] | -0.36 | -0.15 | – | – | – | -0.69 | -1.92 | -0.18 | 0.75 | -0.41 | -1.16 | -0.22 | 12.2 ± 0.19 | 1.03 | -0.45 | -0.31 |
| NCC[C@H](O)C(=O)N[C@@H]1C[C@H](N)[C@@H](O[C@H]2O[C@H](CN)[C@@H](O)[C@H](O)[C@H]2O)[C@H](O)[C@H]1O[C@H]1O[C@H](CO)[C@@H](O)[C@H](N)[C@H]1O [Amikacin hydrate] | -0.02 | 1.02 | -0.78 | 0.15 | -0.36 | -0.52 | -0.12 | 0.87 | -0.03 | 0.82 | -0.33 | – | 12.16 ± 0.089 | 0.26 | -0.58 | -0.04 |
| O=C(O)Cc1ccccc1Nc1c(Cl)cccc1Cl [Diclofenac acid] | 0.23 | 0.08 | – | 0 | – | -1.1 | -0.58 | -0.51 | 0.15 | 0 | -1.34 | -0.07 | 12.5 ± 0.047 | 1.03 | -0.28 | -1.45 |
| Cc1cccc(C)c1NC(=O)C1CCCCN1C (stereo not given) [Mepivacaine] | 0.42 | -0.3 | 0.11 | 0.4 | -0.49 | -0.53 | – | -0.24 | 0.12 | -0.7 | -0.62 | -0.41 | 12.2 ± 0.28 | -0.01 | 0.08 | -1.62 |
| OC1(c2ccc(Cl)c(C(F)(F)F)c2)CCN(CCCC(c2ccc(F)cc2)c2ccc(F)cc2)CC1 [Penfluridol] | 1.3 | 0.81 | -0.01 | – | 0.4 | 0.66 | 2.69 | 0.46 | 0.93 | 0.92 | 0.44 | 0.27 | 11.65 ± 0.089 | -1.64 | 2.56 | 0.09 |
| CONC(=O)Nc1ccc(-c2sc3c(c2CN(C)C)c(=O)n(-c2ccc(OC)nn2)c(=O)n3Cc2c(F)cccc2F)cc1 [Relugolix] | -1.52 | 0.15 | 0.32 | -0.08 | -0.86 | 0.09 | -0.12 | – | 0.32 | -0.07 | -0.45 | – | 12.2 ± 0.23 | 0.18 | 0.11 | 0.68 |
